Screening results deposited in PubChem BioAssay by several laboratories.
CHT block – human CHT choline transport inhibition. CHT-expressing cells, membrane potential dye, choline response; active compounds read low. actives 0.86% (n = 310,000). B-score at 10 µM. Q9GZV3;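 active = B-score over 3 SD under the library average, and starting fluorescence ratio not unusually high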;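 also: choline stimulus applied at its EC90 after an EC20 pre-addition; B-score computed on integrated fluorescence ratio after choline addition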
Target sequence (Q9GZV3 whole entry, looked up): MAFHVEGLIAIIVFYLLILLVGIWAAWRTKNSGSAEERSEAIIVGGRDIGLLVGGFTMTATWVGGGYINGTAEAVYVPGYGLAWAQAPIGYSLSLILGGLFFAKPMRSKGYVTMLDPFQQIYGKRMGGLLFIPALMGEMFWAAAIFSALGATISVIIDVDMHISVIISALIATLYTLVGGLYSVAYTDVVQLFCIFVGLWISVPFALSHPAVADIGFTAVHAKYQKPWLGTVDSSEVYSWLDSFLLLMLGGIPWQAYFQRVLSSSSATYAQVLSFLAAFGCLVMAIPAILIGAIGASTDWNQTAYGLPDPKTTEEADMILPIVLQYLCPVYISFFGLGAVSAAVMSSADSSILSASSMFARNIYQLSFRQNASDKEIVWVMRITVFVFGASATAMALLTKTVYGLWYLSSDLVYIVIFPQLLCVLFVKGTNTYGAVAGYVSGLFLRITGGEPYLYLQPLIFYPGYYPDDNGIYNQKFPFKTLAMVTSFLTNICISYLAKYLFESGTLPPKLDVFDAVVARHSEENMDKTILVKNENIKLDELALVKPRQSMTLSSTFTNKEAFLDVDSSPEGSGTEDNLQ
NLRP3 yeast inh – blocks the NALP3 inflammasome reconstituted in yeast; inhibition, % at 10 µM; actives 0.39% (n = 330,000); Yeast reconstituted NLRP3/ASC/caspase-1, beta-gal luminescence, 24 h; AID 2825;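 active = inhibition of 50% or more; inactive = inhibition below 50%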;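 also: plate controls were induced DMSO wells for no effect and uninduced yeast grown without galactose for full effect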
SUMO Mot1 rescue – blocks SUMOylation pathway, rescuing yeast Mot1-301 growth. growth rescue, % at 18.8 µM. S. cerevisiae Mot1-301 growth rescue, ATP luminescence, 38.5C; percent above DMSO median, 100 means doubled. actives 1% (n = 320,000);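 active = every valid replicate shows activation above 250% relative to neutral control wells; inactive = the rest, any valid replicate at or below 250%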;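 also: OY570 slx delta 5 strain wells were the positive control but not used for scaling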
NALP1 yeast inh – blocks the NALP1 inflammasome reconstituted in yeast | S. cerevisiae NALP1/ASC/caspase-1 growth, X-gal OD620, 72 h | inhibition, % at 10 µM | actives 0.61% (n = 280,000) | AID 2071; in the data active = inhibition mostly above about 24%, no sharp cut-off; inactive = mostly below about 32%
Bfl-1 A1 inh – inhibitors of the anti-apoptotic protein A1, read as caspase activation; MEF A1-2A-BIM cells, Caspase-Glo 3/7 luminescence, 3 h; percent of clofoctol response, vehicle zero; caspase activation, % (concentration not given with the values); AID 2462; actives 0.066% (n = 330,000);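 active = over half of replicate activation scores above 10%, or exactly half above 10 with the replicate mean above 10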
CHT allo act – human CHT allosteric activation; CHT-expressing cells, membrane potential dye, choline EC20; active compounds read high; LV-AA mutant CHT in HEK293 cells; B-score at 10 µM; actives 0.49% (n = 310,000); AID 488977;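 active = initial fluorescence not abnormally high and integrated response B-score, plate-corrected, over 3 SD above library mean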
NALP3 confirm – NALP3 inhibition confirmation in yeast; yeast expressing human NALP3, luminescence; actives 81% (n = 1,300); shares compounds with NLRP3 yeast inh; inhibition, % at 10 µM; in the data active = inhibition above about 48%
Casp1 ASC ctr – counter-screen for NALP3 inhibitors: yeast caspase-1-ASC; shares compounds with NLRP3 yeast inh; yeast expressing Caspase-1-ASC, luminescence counter screen; inhibition, % at 10 µM; actives 66% (n = 1,000)
NALP3 retest – yeast NALP3 inhibition, confirmed on retest; shares compounds with NLRP3 yeast inh; yeast expressing human NALP3, luminescence read-out; inhibition, % at 10 µM; actives 53% (n = 1,000); AID 488794
* hit, by the source's call; i = inactive; x = no result given; ! = a repeat was not active. Most compounds without a hit are left out; they make up all but 3% or so of the library. Rule as the data show it, unless noted: active = inhibition above about 50%; inactive = the rest.

SMILES	CHT block	NLRP3 yeast inh	SUMO Mot1 rescue	NALP1 yeast inh	Bfl-1 A1 inh	CHT allo act	NALP3 confirm	Casp1 ASC ctr	NALP3 retest
COCc1ccc(CN2CCC(n3nccc3NC(=O)CCOc3ccccc3)CC2)o1	i	-1.5	-7.3	13.5	-0.4	i	x	x	x
CCC(=O)Oc1ccc(C(=O)Nc2ccccc2C(=O)NCC(C)C)cc1	i	8.8	-16.7	4.6	-0.2	i	x	x	x
COc1cc(C=O)c(Br)cc1OCC(=O)NCCc1ccccc1	i	-112.1	-1.8	-11.6	-0.4	i	-19.2	x	x
On1onc2c3cc(-c4ccccc4)nc3ccc21	i	50.6*	-4.9	-0.6	-0.2	i	71.5*	x	x
CC(O)/C=C/c1ccc2ccccc2n1 (centres undefined)	i	50.5*	-17.2	1.4	0.2	i	69.6*	36.8	42.8
C#CCN(Cc1ccccc1)S(=O)(=O)C=C	x	-1.8	-1.4	x	-1.0	x	x	x	x
O=C(O)c1cccc(C(=O)Cc2ccccc2)c1	i	8.6	-37.2	29.3	-12.0	i	x	x	x
COc1cccc(CNC(=O)C2CCN(c3nn4c(=O)cc(C)nc4s3)CC2)c1	i	6.2	244.8	0.5	-1.2	i	x	x	x
O=C(OCCCc1cc2ccccc2c(=O)o1)c1ccc2c(c1)OCO2	x	53.1*	9.4	x	0.1	x	37.4	29.8	29.8
CCOc1ccc(CCNC(=O)c2cn(C)c3ccc(S(=O)(=O)N4CCOCC4)cc3c2=O)cc1OCC	i	2.6	-2.1	14.8	0.4	i	x	x	x
CCN(CC)c1ccc2nc3ccccc3[n+](CC)c2c1	i	66.8*	-38.4	28.3	-0.8	i	72.8*	43.5	57.2*
O=C(Nc1cccc(Cl)c1)c1ccc2c(c1)OCCO2	i	77.7*	-9.6	23.2	-6.2	i	91.7*	86.0*	76.5*
c1ccc(C2Nc3ccccc3C3OCCCC23)cc1 (centres undefined)	i	62.1*	223.6	9.9	0.2	i	54.0*	42.1	58.0*
O=C(/C=C/c1ccccc1)c1ccc2c(c1)OCO2	i	53.2*	-28.9	-18.4	-2.2	i	40.2	41.9	33.5
CCc1ccc(S(=O)(=O)Nc2ccc(O)c3c(=O)cc(-c4ccccc4Cl)oc23)cc1	i	12.3	-8.9	4.6	-0.4	i	x	x	x
COC(=O)c1ccc(COC(=O)CNC(=O)CNC(=O)c2ccc(OC)cc2)cc1	i	-1.3	2.1	x	0.0	i	x	x	x
C[C@@H](NC(=O)c1cc2c([nH]c3ccccc32)c(-c2ccccc2)n1)C(=O)O	i	8.7	-14.5	17.7	1.1	i	x	x	x
c1ccc(-c2nc(Sc3ncnc4c3cnn4-c3ccccc3)n[nH]2)cc1	i	50.0	i	4.1	-1.5	i	69.1*	x	x
O=Cc1cn(-c2ccccc2)nc1-c1ccccc1	i	60.3*	6.6	-23.1	0.3	i	72.1*	60.0*	53.0*
CC(=O)CCc1c(C)[nH]c2ccccc2c1=O	i	0.8	-13.0	13.7	0.3	i	x	x	x
O=C(N/N=C/C(Br)=C/c1ccccc1)c1cccs1	i	50.1*	11.3	3.9	-6.4	i	63.0*	x	x
c1ccc(C[n+]2cccc(-c3ccccc3)c2)cc1	i	5.9	8.8	-7.4	0.7	i	x	x	x
O=S(=O)(c1c(Cl)sc(Cl)c1Br)N1CCCC1	i	63.7*	14.0	9.0	1.1	i	63.8*	61.5*	66.8*
O=C(Nc1scc(-c2ccccc2)c1C(=O)O)c1ccc(F)cc1	i	60.7*	-3.6	5.9	-12.5	i	73.5*	48.0	60.5*
Cc1ccc(-n2nnnc2-c2cccs2)cc1[N+](=O)[O-]	i	-5.7	33.1	x	0.5	i	x	x	x
SMILES	CHT block	NLRP3 yeast inh	SUMO Mot1 rescue	NALP1 yeast inh	Bfl-1 A1 inh	CHT allo act	NALP3 confirm	Casp1 ASC ctr	NALP3 retest
COc1ccccc1C(=O)NC(=O)COC(=O)Cn1cnc2c1c(=O)n(C)c(=O)n2C	i	1.5	10.4	x	0.5	i	x	x	x
COc1ccc(C(=O)On2c(-c3ccc(Br)cc3)nc3ccccc3c2=O)cc1	i	62.2*	x	35.2	0.0	i	86.1*	56.6*	68.3*
O=C1c2ccsc2SCCN1Cc1ccc(Cl)cc1Cl	i	65.2*	16.3	12.5	0.2	i	64.7*	76.5*	66.0*
C/C(=N\NC(=S)Nc1cccc(C)c1)c1ccco1	i	52.7*	-8.9	6.5	-0.2	i	27.2	x	x
Cc1cccc(Cl)c1OCCCN1CCOCC1	i	15.5	3.6	2.4	-0.5	i	x	x	x
O=C(CN1C(=O)NC2(CCCCCC2)C1=O)NCCc1ccc(F)cc1	x	-7.9	x	x	x	x	x	x	x
CCCCc1ccc(NC(=S)NCc2ccc(OC)cc2)cc1	i	50.3*	8.1	-4.0	0.4	i	72.5*	55.1*	34.9
O=C(O)c1ccc(S(=O)(=O)/N=C2\C=C(Nc3ccccc3F)C(=O)c3ccccc32)cc1	i	93.9*	-27.1	79.9*	-2.0	i	82.7*	99.3*	97.4*
Cc1ccc(C(=O)c2nocc2C(=O)c2cccs2)cc1	i	55.3*	-23.1	24.7	1.1	i	60.2*	73.1*	42.0
Cn1nnc(NC(=S)NC(=O)c2cccc3c(Cl)cccc23)n1	i	54.1*	-0.9	-6.6	-0.7	i	64.4*	74.2*	46.4
O=C(CSC(=S)N1CCCCC1)c1ccccc1	i	60.2*	200.7	8.7	-13.5	i	73.5*	69.7*	55.8*
Cc1cc(C)c(C)c(S(=O)(=O)NC2CCCCC2)c1C	i	52.7*	160.9	2.6	-1.1	i	45.7	38.5	27.1
Cc1c(C=O)c2ccccn2c1C(=O)c1ccc(F)cc1	i	59.3*	-4.7	8.4	-0.5	i	71.8*	60.0*	54.2*
COc1ccc(C(=O)Nc2ccc(O)c3ccccc23)cc1OC	i	11.1	-3.0	x	0.1	i	x	x	x
COc1ccccc1N1CCN(C2CCCN(C(=O)CN3CCCC3=O)C2)CC1 (centres undefined)	i	14.1	-8.7	1.0	1.0	i	x	x	x
CCO[C@H]1OC(C(N)=O)=C[C@@H](C2CC2)[C@@H]1CCCO	i	-5.4	1.5	x	-0.5	i	x	x	x
CCN(CC)C(=S)SCC(=O)c1ccc(Br)cc1	i	55.2*	4.7	29.0	0.0	i	63.6*	x	x
CCc1noc(C)c1C(=O)NNC(=O)COc1ccc(Br)cc1	i	15.3	-9.2	17.1	-0.1	i	x	x	x
